Unmarked numbers belong to inactive results.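 The calls were made as follows: active = MAPPIT score above the 99th percentile of random reference set scores in the same batch; inactive = at or below it.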
Assays:
Assay in all cases: MAPPIT interaction score (arbitrary units); higher = stronger binary interaction signal, active = hit call of the paper
CG1316 = conditions: MAPPIT configuration: N-N; pair source set: Curagen_high_conf
CG13494 = conditions: MAPPIT configuration: N-C; pair source set: screen_3
CG13840 = conditions: MAPPIT configuration: N-N; pair source set: Curagen_low_conf
CG5674 = conditions: MAPPIT configuration: N-N; pair source set: screen_2
Klp98A = conditions: MAPPIT configuration: N-N; pair source set: screen_1
Rpn13 = conditions: MAPPIT configuration: N-N; pair source set: screen_2
CG13843 = conditions: MAPPIT configuration: N-C; pair source set: screen_3
Os-C = conditions: MAPPIT configuration: N-N; pair source set: RRS
CG13058 = conditions: pair source set: RRS
CG13069 = conditions: pair source set: RRS
DCTN1-p150 = conditions: MAPPIT configuration: N-N; pair source set: Lit-BM-16
ctp = conditions: pair source set: Lit-BM-16
CG13901 = conditions: MAPPIT configuration: N-N; pair source set: Finley_Y2H
CG5862 = conditions: MAPPIT configuration: N-N; pair source set: Curagen_high_conf
RpLP1 = conditions: MAPPIT configuration: N-N; pair source set: Curagen_low_conf
CG13510 = conditions: MAPPIT configuration: N-N; pair source set: Lit-BS-16
CG13476 = conditions: MAPPIT configuration: N-N; pair source set: Lit-BS-16
CG9795 = conditions: MAPPIT configuration: N-N; pair source set: Curagen_high_conf
CG13560 = conditions: MAPPIT configuration: N-N; pair source set: Finley_Y2H
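Also: HEK293T cells with Epo stimulation, STAT-responsive firefly luciferase reporter, fold induction versus unstimulated cells divided by the larger fold induction of two negative controls lacking either bait or prey.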

B1: poly (protein)
chain: MATSVLLACGLNEQKLPGFVHISEESNVDASFLISCVLGQRLRISNAGTLLVCLQHHYQHYFNAGMRLGYNTNIFQGKTLGVIDVLSDMAGEGLASKWLTNTEGQTLTDQLVEDIRAQVERNYASRNSYTVLIDNLSILFNLGASKLQVQQFCQDLAALGKEREKLTVITKLSNSDIYQLTDNNVAKLGQVRIQVLRLKSGVFREVDGKLLIERVLDEGNYACEETRKEVLYKVNDRNVKVFAPGEIGVKV
**Q.** With B1 as the binder, how does the MAPPIT interaction score (CG1316) read?
**A.** 0.569

B2: CG5021 (protein)
chain: MASATVRNVPLLDDDTIPFGEEDEMRDPSRAGQKYTHPYVTFFHLFFRGAAILIYMFCGWFSDSFITSFVFVVLFLSADFWTVKNISGRLLVGLRWWNYVDDDGVSHWVFESKNSESYQSRVNKNEQRIFWLGLILCPVFWGLFFLFALFGLKFKWLLLVMIAIALNAANLYGYVKCNYGANKDLNSAATDFVKTQFFKNAVDIMTRPSGAPPPTNVRPTGVV
**Q.** B2 was tested. Which MAPPIT interaction score (CG13494) did it give?
**A.** 0.956

B3: sina (protein)
chain: MSNKINPKRREPTAAAAGAGATGVATNTSTSTGSSSAGNTSSANTSSSSSSSLSSAGGGDAGMSADLTSLFECPVCFDYVLPPILQCSSGHLVCVSCRSKLTCCPTCRGPLANIRNLAMEKVASNVKFPCKHSGYGCTASLVYTEKTEHEETCECRPYLCPCPGASCKWQGPLDLVMQHLMMSHKSITTLQGEDIVFLATDINLPGAVDWVMMQSCFGHHFMLVLEKQEKYDGHQQFFAIVQLIGSRKEAENFVYRLELNGNRRRLTWEAMPRSIHEGVASAIHNSDCLVFDTSIAQLFADNGNLGINVTISLV
**Q.** How did the MAPPIT interaction score (CG13840) turn out when B3 was run?
**A.** -0.135

**Q.** What about the MAPPIT interaction score (CG5674) of the same binder?
**A.** -0.0161

**Q.** And the MAPPIT interaction score (Klp98A)?
**A.** 0.0642

**Q.** What about the MAPPIT interaction score (Rpn13) of the same binder?
**A.** 0.72

B4: Dpit47 (protein)
chain: MKQMAAQKAWTDEERLELAAQLDAELDAFIDGLEKKRYEEGWPEDRWQEEMDKHPFFMKRAPQPGDDVHPMFEGLQKLKYDPEENTRDELALNYKEDGNFYMKHKKFRMAIYSFTEGIKTKTDNPDVLAVLYNNRSAAHFFIKNYRSSLSDAQRALFYKPDYTKARWRSAQCAYELERFDLCTQMCEELLEVDVDNEVAIALLHKNKMKKLEIERNQRKEAAEAKRRLTRFHRLRDAIEQRAIKFDDQKVGKKDVLSEELLYPKFLPLEDHPVHLDEDGSTLIWPAAFSYPEFLYSDFYQQLPETTTMRDCLATLLTEKLPYDKAHNYRLGNVHVYYENRKVGCVHKVDEEKQLAEIIAEKGFFVSGGALLFYVVHKDSRVEQEFINERRRPMVYS
**Q.** For B4, which MAPPIT interaction score (CG13843) is on record?
**A.** 3.75 (active)

**Q.** And the MAPPIT interaction score (Os-C)?
**A.** 1.52

B5: Fdx2 (protein)
chain: MLVINSCRAASRLALRSLNLRSPIATRTFSTGLALKTKDVVNITFVRANGDKIKTSGKVGDSLLDVVVNNNVDLDGFGACEGTLTCSTCHLIFKTSDFEKLPDKPGDEELDMLDLAYELTDTSRLGCQITLSKDMEGLEVHVPSTINDARAA
**Q.** For B5, which MAPPIT interaction score (CG13058; MAPPIT configuration: N-C) is on record?
**A.** 0.365

**Q.** What about the MAPPIT interaction score (CG13058; MAPPIT configuration: N-N) of the same binder?
**A.** 0.0953

B6: sw (protein)
chain: MDRKAELERKKAKLAALREEKDRRRREKEIKDMEEAAGRIGGGAGIDKDQRKDLDEMLSSLGVAPVSEVLSSLSSVNSMTSDNSNTQTPDASLQATVNGQSGGKKQPLNLSVYNVQATNIPPKETLVYTKQTQTTSTGGGNGDVLSCHSSPLSGYMEDWWRPRKAHATDYYDEYNLNPGLEWEDEFTDDEESSLQNLGNGFTSKLPPGYLTHGLPTVKDVAPAITPLEIKKETEVKKEVNELSEEQKQMIILSENFQRFVVRAGRVIERALSENVDIYTDYIGGGDSEEANDERSHARLSLNRVFYDERWSKNRCITSMDWSTHFPELVVGSYHNNEESPNEPDGVVMVWNTKFKKSTPEDVFHCQSAVMSTCFAKFNPNLILGGTYSGQIVLWDNRVQKRTPIQRTPLSAAAHTHPVYCLQMVGTQNAHNVISISSDGKLCSWSLDMLSQPQDTLELQQRQSKAIAITSMAFPANEINSLVMGSEDGYVYSASRHGLRSGVNEVYERHLGPITGISTHYNQLSPDFGHLFLTSSIDWTIKLWSLKDTKPLYSFEDNSDYVMDVAWSPVHPALFAAVDGSGRLDLWNLNQDTEVPTASIVVAGAPALNRVSWTPSGLHVCIGDEAGKLYVYDVAENLAQPSRDEWSRFNTHLSEIKMNQSDEV
**Q.** For B6, which MAPPIT interaction score (CG13069; MAPPIT configuration: N-C) is on record?
**A.** -0.364

**Q.** And the MAPPIT interaction score (CG13069; MAPPIT configuration: N-N)?
**A.** 0.421

**Q.** And the MAPPIT interaction score (DCTN1-p150)?
**A.** 1.87

**Q.** What about the MAPPIT interaction score (ctp; MAPPIT configuration: N-C) of the same binder?
**A.** 1.37

**Q.** And the MAPPIT interaction score (ctp; MAPPIT configuration: N-N)?
**A.** 1.75

B7: Ufl1 (protein)
chain: MGSDWDEIKRLAADFQKAQLTSTLQKLSERNCVEIVTLLLEKQMLEVVFTNDGKEYITPDHLEREIQDELYVNGGRANLVEVSKTLNVDLSRIELLAERISAENQSVHLVLGQLIDEDYISHIAQEINEKLVQRGEVSISELASQFDLPSDFLQHDVVEKHLGKIIKGRQDASNPRVFFTQAYIQRCKAKIRGALAAITRPINVAVILQKIGVQEKIFYSLLDEIAPAGQVTSKQANSQYVPHIYAKTQADWVNSFYKQNSFLEYDAIQKLGISDAKSYIRKQFPNEEFLYLKRVALGARLVELTVVTALNECSATKQYLDLTTILPSNLSEEDIEEVFSTIMAQKHSNPSNFVYLDGIVFSQPYLAQLVQPCQALAESQAKAAIDGGVYQQYIVEKTLAQKGNVSTQELEDEGKVDKRDERRKKASSGKAGGGAQGRETKTKSTKKHQRGKAAAQFDSDDEDDAQQGSRGGGGASKKAVKPLELVKTADIVKLITASLEEEGLEHLSKSIASLYTNQFNQTALARAQELFEATPQTNRRQTHAAIQDRINTLLIDIRLYEKGLKLFPQDTQTQLVKYLLKSLGNEICNELSLYVASECNLTVKNTNLNVDQRNKLAQECEAQYRAALLEQNKALNKSIDDFELATETVLKTCSMIIKKVDKKKDRLLIADHKKKLQKQLLECNEPALLLHLAALILFTTITGSILHASGKFVSAILQHIRGSLNEDQNALLLRYHDLVLQVLQAIPDSNESKLANEHLQTMQNQVVELAQNFSRASISKAD
**Q.** How did the MAPPIT interaction score (CG13901) turn out when B7 was run?
**A.** 1.55

**Q.** What about the MAPPIT interaction score (CG5862) of the same binder?
**A.** -0.395

**Q.** What about the MAPPIT interaction score (RpLP1) of the same binder?
**A.** -0.273

B8: Grip75 (protein)
chain: MIHDLLLACRSHNPEQLGIKAFNETTVIDQFIHPCEREIFMDIIKIIKVYQEVEQFTHSSGRKSDTHGELPDSLHGYYLLNLAKGIEMALEEYYAEIGRLEKYCLGNERNSLSYVYNALYAKFPLLVFMRNLITEIHVLNLRGCVLLHNLHQQCEHGDIQLEKAIKIIMKPVKNAFFSSLAHWLLFGVIDDVHSEFFIKFTPTDAVDGSSFSKSATCSLLSAEKNPEDYIWQYEVNMSQLPGFFSIVLAEKVLFVGQTVLVFKMGRNVKVKNKTDPLAAKLAELDSDDIYQLWSGRESEFFKMVVDLSNEDTINVFRLEKVIIDIKNYVSARLSEIAVNEVDLERQMGLIKDFFLLGRGEFYLEFCSQMVGTMETYREERFKNVTRSFELAATVTGITDDLDKFSLICQRSTSEPDDTSDFNFLQGLSLKYEYEWPLNLLFSPTTIERYNNIFRFLLIIRTYQYEIQRVWAKQTWRAKSAKDVPPNNKIITLRNYLMFFLNNMQYYIQVDVLESQFGILMNVIKSRSDFEVIQRAHTVFLANVLSHCFLLNESETQLNVTGSQNRNPIYGTLLKLFGICEKFAHMTQTKDPSDDLEDEVDQLNESFGVQIASLIQLLVDVKSASCLGPLSQLLLRLDFNCWFSASHNTSA
**Q.** With B8 as the binder, how does the MAPPIT interaction score (CG13510) read?
**A.** 0.427

B9: Nin (protein)
chain: MEVSADPYEQKLYQMFRSCETQCGLLDEKSLLKLCSLLELRDQGSALIASLGGSHQLGVSFGQFKEALLNFLGSEFDGNTSSGFIERSLVITDEPLNNTYIESPPESSDREVSPKLVVGTKKYGRRSRPQQGIYELSVTDSDNTDEDQLQQQQNQRSLNGCDELGVQVQRSSSQSDLPGSRRLRSVHTSGSKLKRCASLPARRKMNSNTTGATTSPTAAAKLKQLSIQSQAQHSSSVESLDTVTPQQLETISVHSIMEAWELASIPNTRNLLHVLGFDEEEEVNLQQLTKALEEELRGIDGDHEQSNMLRALAALQATELGNYRLAYRQQHEENLKLRADNKAANQRVALLAVEVDERHASLEDNSKKQVQQLEQRHASMVREITLRMTNDRDHWTSMTGKLEAQLKSLEQEEIRLRTELELVRTENTELESEQQKAHIQITELLEQNIKLNQELAQTSSSIGGTPEHSPLRPRRHSEDKEEEMLQLMEKLAALQMENAQLRDKTDELTIEIESLNVELIRSKTKAKKQEKQEKQEDQESAATATKRRGDSPSKTHLTEESPRLGKQRKCTEGEQSDASNSGDWLALNSELQRSQSQDEELTSLRQRVAELEEELKAAKEGRSLTPESRSKELETSLEQMQRAYEDCEDYWQTKLSEERQLFEKERQIYEDEQHESDKKFTELMEKVREYEEQFSKDGRLSPIDERDMLEQQYSELEAEAAQLRSSSIQMLEEKAQEISSLQSEIEDLRQRLGESVEILTGACELTSESVAQLSAEAGKSPASSPISYLWLQSTIQEPAKSLADSKDEATASAIELLGGSPSHKTASRNNLTTSETSIFSTTPFESSQSGPSPTNSGNSNAYGANPGPAPISKPKRSQSPQQAAASEGEIADCETSSTASGKSFESNSKTSCLSHEKCSSPSALKEELKRLKFFELSLKEQIKDLSLQRDGLVMELQQLQEARPVLEKAYARTTHPTLQQRLNQLELRNRHLQNVIKQQQHYTESLMQQSWRQHQVELNDLHSRIETQGVLLADQTQRLQSADILVKDLYVENSHLTATVQRLEQQRARVNLIHQQQQQQRLVGGGLPGMP
**Q.** For B9, which MAPPIT interaction score (CG13476) is on record?
**A.** 0.125

**Q.** And the MAPPIT interaction score (CG9795)?
**A.** 4.19 (active)

B10: Treh (protein)
chain: MFKLPTISLLLVSWSCLVALSQAKTYSLPDLTTDYNNAIPVDEEEAQDPFASCKIYCEGNLLHTIQTAVPKLFADSKTFVDMKLNNSPDKTLEDFNAMMEAKNQTPSSEDLKQFVDKYFSAPGTELEKWTPTDWKENPSFLDLISDPDLKQWGVELNSIWKDLGRKMKDEVSKNPEYYSIIPVPNPVIVPGGRFIEFYYWDSYWIIRGLLYSQMFDTARGMIENFFSIVNRFGFIPNGGRVYYHGRSQPPLLTGMVKSYVDFTNDDKFAIDALDTLEHEFEFFVNNHNVTVKNHSLCVYRDSSSGPRPESYREDVETGEEFPTDEAKELHYSELKAGAESGMDFSSRWFISPTGTNDGNRSALSTTSIVPVDLNAYLYWNAKLIAEFHSKAGNTKKVTEYETKAEKLLLGIQEVLWNEEAGVWLDYDMINQKPRDYYTPTNLSPLWVKAFNISESEKISASVMAYIERNKLDSFPGGVPNTLSYTGEQWDAPNVWAPMQYILVEGLNNLNTPEAKNMSLKWATRWVKTNFAAFSKDRHMYEKYNADEFGVGGGGGEYEVQTGFGWSNGVIIEWLSKHGRDISIGSGCGCLAGEKRQ
**Q.** With B10 as the binder, how does the MAPPIT interaction score (CG13560) read?
**A.** -0.19
